# High-throughput results (PubChem BioAssay)
# EWS-Fli block = blocks EWS/Fli oncoprotein-driven transcription. A673 NR0B1-luciferase reporter, viability-normalised. inhibition, % at 12.6 µM. 0.67% of 350,000 active. AID 651661;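 active = mean inhibition of at least 50% after viability correction, with every replicate also passing that limit; inconclusive = mean reaches 50% but only one of two replicates passes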;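 also: firefly luciferase signal divided by Alamar Blue viability fluorescence both relative to DMSO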
# Peg3 prom inh = reduces Peg3 promoter-driven luciferase expression in HeLa. 1.7% of 360,000 active. inhibition, % at 20 µM. AID 588405. HeLa PEG-Prom luciferase reporter, luminescence, overnight;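 active = inhibition of at least 50% at 20 µM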
# PAX8 inh HTS = inhibitors of PAX8 transcriptional activity in RMG-I cells. RMG-I TPO-luciferase reporter, SteadyGlo, 24 h. AID 652154. inhibition, % at 12.6 µM. 1.2% of 360,000 active;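 active = mean replicate inhibition at least 60% with every replicate also reaching 60%; inconclusive = only one of the two criteria is met; inactive = mean below 60% and not all replicates reaching 60%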;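 also: luciferase light reporting Pax8 driven TPO promoter activity; plate controls were median of neutral control wells for no effect and mitoxantrone controls for full effect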
# Shn3 3UTR inh = Schnurri-3 reporter inhibition in Clone20 osteoblasts; Clone20 osteoblast Shn3 3'UTR firefly luciferase, 24 h; 0.52% of 360,000 active; inhibition, % at 12.5 µM; AID 588674;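 active = mean inhibition of at least 75% with every replicate also reaching 75%; inconclusive = mean inhibition at least 75% but some replicate below; inactive = mean inhibition below 75%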;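 also: 0% = median of neutral control wells and 100% = pilot-screen positive control compound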
# ABHD5 PLIN5 PPI = inhibitors of human ABHD5-perilipin-5 interaction; Q00G26+Q8WTS1; Split G. princeps luciferase complementation, luminescence, 4 h; inhibition, % at 4 µM; 0.78% of 360,000 active;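 active = inhibition above the mean inhibition across every tested compound plus 3 SD, cut at about 22% in these data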;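 also: 0% = DMSO only wells and the 100% control is not disclosed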
# Target sequence (Q00G26 whole entry, looked up): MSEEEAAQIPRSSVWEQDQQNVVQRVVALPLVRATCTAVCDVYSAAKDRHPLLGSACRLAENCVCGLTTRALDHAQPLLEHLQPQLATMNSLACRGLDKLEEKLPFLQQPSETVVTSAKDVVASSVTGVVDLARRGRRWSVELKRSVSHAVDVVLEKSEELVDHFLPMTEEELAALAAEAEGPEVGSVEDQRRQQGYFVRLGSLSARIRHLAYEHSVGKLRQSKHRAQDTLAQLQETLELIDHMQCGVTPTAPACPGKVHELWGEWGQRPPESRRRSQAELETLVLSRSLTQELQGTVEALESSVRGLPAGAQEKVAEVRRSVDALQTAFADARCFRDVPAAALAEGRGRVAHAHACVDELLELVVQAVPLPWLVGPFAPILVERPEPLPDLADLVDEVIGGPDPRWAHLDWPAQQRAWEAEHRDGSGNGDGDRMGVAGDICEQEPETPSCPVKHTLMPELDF
# Target sequence (Q8WTS1 whole entry, looked up): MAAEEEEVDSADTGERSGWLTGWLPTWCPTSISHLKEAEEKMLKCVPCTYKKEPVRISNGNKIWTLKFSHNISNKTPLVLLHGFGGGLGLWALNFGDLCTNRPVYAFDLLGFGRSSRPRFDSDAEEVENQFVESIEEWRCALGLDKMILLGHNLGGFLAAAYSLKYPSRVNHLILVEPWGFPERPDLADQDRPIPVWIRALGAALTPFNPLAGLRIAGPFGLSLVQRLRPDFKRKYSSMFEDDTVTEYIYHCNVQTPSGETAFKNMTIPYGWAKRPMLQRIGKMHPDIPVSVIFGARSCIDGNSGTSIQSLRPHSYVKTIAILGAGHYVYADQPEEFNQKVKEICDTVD
# MITF TRPM1 inh = MITF TRPM1 promoter inhibition in SK-MEL-5 cells; SK-MEL-5 TRPM1 promoter luciferase, 24 h; inhibition, % at 12.5 µM; 0.83% of 330,000 active;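 active = mean inhibition across replicates of 60% or more, whatever share of single replicates reaches that level; inconclusive = some that reach 60%, reason not given; inactive = mean inhibition across replicates below 60%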
# An asterisk follows results filed as active; ? = inconclusive; / = no result given. In the library only some 3% were active in any assay of this set; here they are far more common.
SMILES,EWS-Fli block,Peg3 prom inh,PAX8 inh HTS,Shn3 3UTR inh,ABHD5 PLIN5 PPI,MITF TRPM1 inh
Cc1ccc(S(=O)(=O)/N=C(\CN2CCOCC2)N2CCCC2)cc1,/,10.3,/,-14.3,4.2,9.0
Cc1ccccc1N1CC(O)(c2cccs2)[N+]2=C1CCCC2 (stereo not given),7.8,2.9,-5.3,1.1,-2.9,-22.0
COc1ccccc1S(=O)(=O)N1CC[C@@H]2[C@H](CO)Nc3ccc(-c4ccc(F)cc4)cc3[C@@H]21,-13.0,/,66.9*,/,/,/
Oc1ccc(C[C@@H]2CNCCN2CC2CCCCC2)cc1,0.9,-29.8,9.6,-3.7,-5.9,-1.2
Cc1ccc(S(=O)(=O)Nc2cccc3c2O[C@@H](CN(C)C(=O)NC2CCCCC2)[C@@H](C)CN([C@H](C)CO)C3=O)cc1,-4.0,/,-10.0,/,/,/
CC=Cc1ccc2n(c1=O)C[C@H]1[C@H](CO)[C@@H](C(=O)NCc3ccncn3)N(C(=O)NC3CCCC3)[C@@H]21 (mixture of isomers),-1.3,/,-11.2,/,/,/
C=C1C(=O)OC2/C=C(/C)CC/C=C(/C)CCC12 (stereo not given),2.3,/,98.3*,/,/,/
CO[C@H]1CN(C)C(=O)c2ccc(NC(=O)Nc3ccc(Cl)c(Cl)c3)cc2OC[C@H](C)NC[C@@H]1C,69.3*,/,30.1,/,/,/
C[C@H]1CN([C@@H](C)CO)C(=O)c2cccc(NC(=O)NC3CCCCC3)c2O[C@@H]1CN(C)Cc1ccncc1,3.2,/,-2.0,/,/,/
CO[C@H]1CN(C)C(=O)c2ccc(NS(=O)(=O)c3ccc(C)cc3)cc2OC[C@@H](C)N(Cc2nccs2)C[C@H]1C,11.6,/,4.3,/,/,/
CC1=C(C#N)C(C(F)(F)F)(C(F)(F)F)N=C(c2ccco2)N1,/,17.6,/,88.9*,-1.8,10.3
O=C(c1ccccc1)C1OC1C(=O)c1ccccc1 (stereo not given),1.4,-17.9,72.0*,-12.3,17.7,36.0
C[C@@H]1CCCCO[C@H](CN(C)Cc2ccc(C(F)(F)F)cc2)[C@H](C)CN([C@H](C)CO)C(=O)c2cc(NS(=O)(=O)c3cccs3)ccc2O1,18.7,/,99.3*,/,/,/
COc1cc2cc(-c3ccc(OC)c(OC)c3C)nc(N)c2cc1OC,51.8*,64.8*,71.0*,/,3.2,/
Cc1cc(C(=O)CN2C(=O)NC(C)(c3ccccc3)C2=O)c(C)n1CC1CCCO1 (stereo not given),/,-8.2,/,-4.6,4.5,-2.1
CN(C)C(=O)CSc1ncnc2scc(-c3ccccc3)c12,4.3,12.8,6.7,5.7,3.2,6.0
O=C(Cn1ncc(Cl)c(Cl)c1=O)c1ccc2c(c1)OCCO2,6.9,90.2*,-26.0,12.0,1.2,49.5
CCC(=O)Nc1ccc2c(c1)C(=O)N(C)[C@H]1CC[C@H](CC(=O)NCC3CCCCC3)O[C@@H]1CO2,0.8,/,8.2,/,/,/
CCOc1ccc(CCN2C(=S)N([C@@H](Cc3ccc(O)cc3)CN3CCC[C@@H]3CN3C(=S)NC[C@@H]3CC(C)C)C[C@@H]2Cc2ccc(O)cc2)cc1,33.5,100.7*,97.9*,16.6,33.6*,/
CC(C)CC#Cc1ccc2c(c1)O[C@H](CN(C)S(=O)(=O)c1ccc(F)cc1)[C@@H](C)CN([C@H](C)CO)S2(=O)=O,23.3,/,11.8,/,/,/
O=C(NCC1CC1)[C@H]1N[C@H]2c3ccc(-c4ccccc4F)c(=O)n3C[C@H]2[C@@H]1CO,3.7,/,/,/,/,/
O=C(C[C@H]1C=C[C@@H](NC(=O)Cc2cccnc2)[C@@H](CO)O1)Nc1ccccc1,6.3,/,-1.7,/,/,/
CN1CCN(c2ccc(Nc3ccnc4cc(Cl)ccc34)cc2)CC1,-7.8,60.7*,15.0,20.6,-8.3,22.1
CC(=O)NC1=C(Nc2ccc(N(C)C)cc2)C(=O)c2ccccc2C1=O,-49.2,-247.4,-35.7,-5.6,-5.5,12.1
COc1ccc(-c2cc(C(F)F)n3ncc(C(=O)N4CCc5ccccc54)c3n2)cc1,57.2*,26.5,-16.0,26.9,2.5,21.7
SMILES,EWS-Fli block,Peg3 prom inh,PAX8 inh HTS,Shn3 3UTR inh,ABHD5 PLIN5 PPI,MITF TRPM1 inh
Cn1c(CCN2CCN(c3ccccn3)CC2)nc2cc(NS(=O)(=O)c3ccc(Cl)cc3)ccc21,/,25.1,89.9*,15.2,11.8,9.5
Cc1ccc(C(NC(=O)C(C)C)c2cc([N+](=O)[O-])c3cccnc3c2O)cc1 (stereo not given),/,37.6,11.1,53.6,2.0,38.5
CCOc1ccc(C(=O)Nc2sc3c(c2C(=O)OC)CC(C)(C)NC3(C)C)cc1,1.3,78.9*,6.6,14.4,2.8,28.0
Cc1ccc(S(=O)(=O)N(C)C[C@H]2Oc3cc(C#Cc4ccncc4)ccc3S(=O)(=O)N([C@H](C)CO)C[C@H]2C)cc1,-17.2,/,88.8*,/,/,/
COc1ccccc1-c1cn(CC[C@@H]2CC[C@@H](NC(=O)C3CCOCC3)[C@@H](CO)O2)nn1,7.0,/,9.4,/,/,/
Cc1noc(C)c1NC(=O)N(C)C[C@H]1Oc2ccc(N(C)C)cc2CC(=O)N([C@H](C)CO)C[C@@H]1C,-3.6,/,-9.3,/,/,/
Cc1ccc2nc(C)cc(Nc3ccc4c(c3)OCCO4)c2c1,/,-38.7,-33.5,22.0,1.2,-5.1
CCOC(=O)c1csc(NC(=O)c2cc3ccccc3o2)n1,58.6*,-148.5,-45.3,/,-7.9,-46.8
COc1cccc(S(=O)(=O)N(C)C[C@@H]2OCc3ccccc3-c3c(n(C)c4ccccc34)C(=O)N([C@H](C)CO)C[C@@H]2C)c1,8.2,/,75.3*,/,/,/
Cc1ccc(-n2c(-c3ccccc3)c[n+]3c2CCc2ccccc2-3)c(C)c1,34.8,42.3,90.9*,?,3.9,75.8*
C[C@@H]1CCCCO[C@@H](CN(C)S(=O)(=O)c2ccc(Cl)cc2)[C@H](C)CN([C@@H](C)CO)C(=O)c2cc(NS(=O)(=O)c3ccccc3)ccc2O1,13.7,/,15.0,/,/,/
C[C@H](CO)N1C[C@H](C)[C@@H](CN(C)CC2CCCCC2)Oc2c(NC(=O)C3CCOCC3)cccc2C1=O,11.0,/,5.2,/,/,/
CCOc1cc(CNCC(C)C)cc(Cl)c1OCc1ccccc1,-2.7,9.5,5.7,20.6,4.0,-17.7
